An excerpt weighted towards active compounds, which were near 2.9% of everything screened.
PAFAH2 inh: inhibitors of human PAFAH2. Q99487. recombinant PAFAH2, FP-rhodamine activity probe, fluorescence polarization. inhibition, % at 3.39 µM. 340,000 compounds, 0.99% hits. AID 492956;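 active means inhibition above the mean over all tested compounds plus 3 SD, cut at about 30% in these data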;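 further: inhibitors block probe labeling of enzyme so polarization drops; 0% = enzyme with DMSO and 100% = wells lacking PAFAH2 protein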
PAFAH1B2 FP inh: blocks human PAF acetylhydrolase 1b catalytic subunit 2. inhibition, % at 3.39 µM. P68402. recombinant PAFAH1B2, FP-rhodamine activity probe, fluorescence polarization. AID 492953. 340,000 compounds, 1.2% hits;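 active means inhibition above the mean of all tested compounds plus 3 SD, cut at about 24% in these data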;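 further: 0% = enzyme with DMSO and 100% = wells lacking PAFAH1B2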
Fam108B inh: Fam108B inhibition, counter-screen for RBBP9 inhibitors | 300,000 compounds, 0.33% hits | recombinant Fam108B, FP-Rh probe fluorescence polarization | inhibition, % at 9.51 µM;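 active means inhibition above the screen mean inhibition plus 3 SD, computed separately per campaign, cut at about 18% in these data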;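 further: inhibitors lower polarization as less probe binds the enzyme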
pPAFAH FP inh: inhibitors of human plasma PAF acetylhydrolase (pPAFAH) | Q13093 | recombinant pPAFAH, FP-rhodamine probe fluorescence polarization | inhibition, % at 3.39 µM | 330,000 compounds, 1.5% hits;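 active means inhibition above the mean inhibition across the screen plus 3 SD, cut at about 25% in these data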;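 further: inhibitors block binding of the rhodamine activity-based probe so polarization drops; 0% = enzyme with DMSO and 100% = wells lacking pPAFAH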
PAFAH1B3 FP inh: inhibitors of human PAFAH1B3; Q15102; recombinant PAFAH1B3, FP-rhodamine probe, fluorescence polarization; inhibition, % at 3.39 µM; 340,000 compounds, 0.28% hits; AID 492972;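 active means inhibition above the screen-wide average of all tested compounds plus 3 SD, cut at about 25% in these data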;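 further: 0% = enzyme with DMSO only and 100% = wells lacking PAFAH1B3 protein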
Target sequence (Q15102 whole entry, looked up): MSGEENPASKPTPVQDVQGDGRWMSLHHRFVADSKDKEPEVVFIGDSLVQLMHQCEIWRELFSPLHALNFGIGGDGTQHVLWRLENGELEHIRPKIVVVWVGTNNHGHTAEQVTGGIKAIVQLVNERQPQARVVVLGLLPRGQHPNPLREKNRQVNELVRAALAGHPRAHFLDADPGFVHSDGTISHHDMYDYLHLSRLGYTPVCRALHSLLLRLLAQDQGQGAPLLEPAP
PME-1 inh: blocks human protein phosphatase methylesterase 1 | recombinant PME-1, FP-Rh probe fluorescence polarization | inhibition, % at 5.9 µM | 320,000 compounds, 0.53% hits;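 active means inhibition above the campaign mean of all compounds plus 3 SD, cut at about 26% in these data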;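 further: competitive labeling of PME-1 active site by serine hydrolase directed probe; 0% = PME-1 with DMSO and 100% = wells lacking PME-1 enzyme; inhibitors block probe labeling so polarization falls and inhibition rises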
Target sequence (Q9Y570 whole entry, looked up): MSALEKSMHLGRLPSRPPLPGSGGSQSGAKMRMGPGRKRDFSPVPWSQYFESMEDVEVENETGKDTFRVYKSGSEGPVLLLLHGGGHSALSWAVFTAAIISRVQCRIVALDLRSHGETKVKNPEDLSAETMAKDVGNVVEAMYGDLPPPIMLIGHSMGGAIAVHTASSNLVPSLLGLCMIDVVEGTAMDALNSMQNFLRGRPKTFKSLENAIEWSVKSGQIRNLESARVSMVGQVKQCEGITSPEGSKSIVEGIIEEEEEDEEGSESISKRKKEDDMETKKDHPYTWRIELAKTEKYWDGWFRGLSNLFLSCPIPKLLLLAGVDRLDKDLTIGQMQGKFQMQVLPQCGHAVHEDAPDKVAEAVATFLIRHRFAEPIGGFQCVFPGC
PAFAH2 confirm: confirmation of human PAFAH2 inhibitors; shares compounds with PAFAH2 inh; recombinant PAFAH2, FP-rhodamine activity probe, fluorescence polarization; inhibition, % at 3.39 µM; 2,300 compounds, 65% hits;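 active means mean inhibition over three repeats above a set limit taken from the earlier primary screen, cut at about 30% in these data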;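 further: inhibitor blocks binding of rhodamine activity probe so polarization falls; 0% = enzyme with DMSO and 100% = wells lacking PAFAH2 protein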
An asterisk follows results filed as active; / = no result shown; + = active, no number.

SMILES | PAFAH2 inh | PAFAH1B2 FP inh | Fam108B inh | pPAFAH FP inh | PAFAH1B3 FP inh | PME-1 inh | PAFAH2 confirm
Cc1cnc(NC(=O)CSCc2c(C)noc2C)s1 | 6 | 0 | / | 6 | 6 | / | /
O=C(O/N=C/C1=C(Cl)c2ccccc2CC1)c1ccc(F)cc1 | 35* | 15 | 2 | -1 | -4 | -1 | 40*
CCN(CC)CCCNC(=O)c1cn(CC)c2ccc(S(=O)(=O)N(C)C3CCCCC3)cc2c1=O | 3 | 2 | -3 | 3 | 1 | 14 | /
Cc1ccc(S(=O)(=O)N(C)C)cc1NC(=O)COC(=O)CC1CCCC1 | 32* | 3 | -4 | 11 | 4 | 8 | 27
O=C1Nc2ccccc2/C1=N\N=C\c1ccc(O)c(O)c1 | 46* | 12 | 9 | 5 | 21 | 2 | 18
O=C(CCS(=O)(=O)c1ccc(Br)cc1)N1CCN(c2ccc(F)cc2)CC1 | 39* | 10 | -3 | 5 | 9 | 1 | 16
Cc1ccc(S(=O)(=O)N2CCCCC2)cc1NC(=O)COC(=O)c1cccn1C | 39* | 6 | / | 6 | -1 | / | 32*
O=C(c1ccccc1NS(=O)(=O)c1ccccc1[N+](=O)[O-])N1CCCC1 | 7 | 6 | -8 | -7 | 5 | -1 | /
CCOc1ccc(/C=N/n2cc(-c3ccccc3)[nH]c2=S)cc1 | 8 | 2 | 10 | 1 | 4 | 18 | /
O=C(COC(=O)c1c(F)cccc1Cl)NC1CCCC1 | 37* | 1 | 3 | 3 | 0 | -2 | 12
Cc1ccc(S(=O)(=O)N2CCCCC2)cc1NC(=O)COC(=O)C1=COCCO1 | 50* | 5 | -2 | 6 | 4 | 2 | 40*
O=c1cc(-c2ccccc2)nc2nc(-c3ccco3)[nH]n12 | 42* | 11 | 2 | 6 | 7 | 1 | 7
CCCCCCc1nc2c(=O)[nH]c3ccccc3c2o1 | 3 | 6 | 1 | 1 | 5 | -3 | /
Cc1ccc(NC(=O)CSc2nc3ccccc3c(=O)n2CCCC(=O)NCCCN2CCOCC2)cc1C | -10 | -1 | 2 | 2 | 1 | -2 | /
CCSc1nnc(NC(=O)CSc2c(Cl)cccc2Cl)s1 | 50* | 7 | -1 | 13 | 2 | -2 | 42*
O=C(c1cccc(Br)c1)N1CCCc2ccccc21 | -9 | 4 | 0 | -3 | -4 | 0 | /
O=C(COC(=O)/C=C/c1ccco1)NCc1ccc(Cl)cc1Cl | 77* | 4 | / | 7 | 3 | / | 63*
CC(C)N1CCC(N2CCN(C/C=C/c3ccc(F)cc3)CC2CCO)CC1 (stereo not given) | 3 | 2 | -3 | 4 | 8 | -2 | /
CCOc1ccc2noc3c2c1C(=O)c1ccccc1-3 | 31* | 18 | 14 | 21 | 19 | 17 | 19
O=C(c1cc2n(n1)C(C(F)(F)F)CC(c1ccco1)N2)N1CCN(c2ccccn2)CC1 (stereo not given) | -6 | 0 | 3 | 9 | 9 | 4 | /
Cn1c(CCNS(=O)(=O)c2ccccc2)nc2cc([N+](=O)[O-])ccc21 | 3 | 4 | 2 | 2 | 10 | -1 | /
Cc1ccc(S(=O)(=O)n2nc(OC(=O)c3c(F)cccc3Cl)cc2N)cc1 | 34* | 15 | 3 | 4 | 9 | -3 | 12
O=C(COC(=O)C1CCCCC1)Nc1cc([N+](=O)[O-])ccc1F | 49* | 18 | -4 | 10 | 12 | 0 | 28
COc1ccc([N+](=O)[O-])cc1NC(=O)COC(=O)C1CC1 | 49* | 3 | -1 | 0 | 9 | -4 | -1
CCc1ccc(-c2csc3ncn(CC(=O)NCc4ccco4)c(=O)c23)cc1 | -1 | 2 | -6 | 7 | 0 | -2 | /
SMILES | PAFAH2 inh | PAFAH1B2 FP inh | Fam108B inh | pPAFAH FP inh | PAFAH1B3 FP inh | PME-1 inh | PAFAH2 confirm
CC(C)c1ccc(OCc2nnc(SCC(=O)N3CCCCC3)o2)cc1 | -3 | 9 | -4 | 9 | 0 | 0 | /
COc1ccc(-c2ccc(-c3nc4c(c(=O)[nH]c(=O)n4Cc4ccccc4)n3C)o2)c([N+](=O)[O-])c1 | 8 | 1 | 1 | 10 | 11 | 3 | /
O=C(COC(=O)CCc1c[nH]c(=O)[nH]1)Nc1cccc(Cl)c1 | 35* | -3 | -1 | -3 | -9 | -7 | 29
CC(NC(=O)COC(=O)c1ccc2c(c1)OCCO2)c1ccccc1 (stereo not given) | 63* | 4 | / | 12 | 4 | / | 61*
CN(C)S(=O)(=O)c1cccc(C(=O)OCC(=O)NCc2ccccc2)c1 | 30* | 2 | -2 | 15 | 4 | 5 | 13
Cc1cccc(C)c1NC(=O)CN1C(=O)S/C(=C\c2cccn2-c2cccc(C(=O)O)c2)C1=O | 12 | 3 | -1 | 2 | 3 | -2 | /
Cc1ccc(NC(=O)COC(=O)/C=C/c2ccco2)cc1S(=O)(=O)N(C)C | 70* | 0 | 0 | 11 | 2 | -3 | 77*
COc1ccc(/C=C/C(=O)OCC(=O)NC2CCCCCCC2)cc1 | 86* | 6 | / | 18 | 10 | / | 83*
O=C1/C(=C\c2ccccn2)SC(=S)N1Nc1ncc(C(F)(F)F)cc1Cl | 34* | 10 | -5 | -5 | 12 | 4 | 26
O=C(O)CCc1[nH]c2ccccc2c1Sc1ccccc1 | 31* | 10 | -2 | 10 | 4 | 3 | 25
N#Cc1c(N)oc(-c2ccco2)c1-c1ccco1 | 17 | 5 | 2 | 21 | 3 | 7 | /
O=C(Nc1ccccc1NC(=O)C1CCCO1)c1ccco1 (stereo not given) | 6 | 1 | 3 | -4 | 4 | 2 | /
CCOc1ccc(OCCC(=O)OCC(=O)NC2CC2)cc1 | -1 | 2 | -1 | 11 | 6 | -1 | /
CN(C)c1cccc(C(=O)OCC(=O)Nc2ccccc2Cl)c1 | 54* | 1 | 3 | 10 | -2 | 9 | 50*
O=C(COC(=O)c1ccc(Br)cc1)NCCC1=CCCCC1 | 31* | 3 | 9 | 19 | 8 | -4 | 32*
Cc1ccccc1-c1nc(CS(=O)(=O)CC(=O)NCc2ccc(F)cc2)c(C)o1 | 1 | 11 | 1 | 3 | 11 | 1 | /
CC1CCC(NC(=O)C2CCN(S(=O)(=O)c3ccc4nc5c(c(C(=O)O)c4c3)CC(C)CC5)CC2)CC1 (stereo not given) | 18 | 12 | -4 | -9 | 18 | -13 | /
O=C1CC(Nc2ccc(N3CCOCC3)cc2)C(=O)N1c1ccccc1 (stereo not given) | -1 | 5 | -4 | 17 | -6 | -3 | /
Cn1cc(NC(=O)OCc2ccc(Cl)cc2)c(C(F)(F)F)n1 | 6 | 3 | 4 | 2 | 5 | 2 | /
COc1cc(NC(=O)COC(=O)c2ccccc2SCC(=O)N2CCCC2)cc(OC)c1 | 42* | 8 | 1 | 4 | 4 | -1 | 24
N/C(=N\OC(=O)c1ccc2c(c1)OCO2)c1ccc(Cl)cc1 | 33* | -4 | 6 | 3 | 9 | -1 | 30*
CCOC(=O)c1cc(=O)n2c(nc3ccccc32)[nH]1 | 6 | -1 | 0 | 1 | 2 | 4 | /
NC(=O)c1ccc[n+](CC(=O)c2ccc(Br)cc2)c1 | 2 | 6 | -1 | 3 | 0 | 4 | /
